According to PubChem BioAssay (NCATS):
Unmarked numbers belong to inactive results. No rule for the calls is given here.

Test system: HIV-1 nucleocapsid protein NCp7 (binding to TG oligonucleotide)
Assay: HIV Nucleocapsid (AID 346);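 also: potency is for inhibitors that block NC binding and lower polarization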
Conditions: HIV-1 NC / fluorescein-TGTGTGTG probe, fluorescence polarization
Outline: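 HIV-1 NC (100 nM) binding to fluorescein-labelled ssDNA TG4xF (10 nM) in Hepes pH 7.5, 250mM NaCl, 1uM ZnCl2, TCEP and 2-mercaptoethanol; compounds pin-transferred, 1 hr room temperature, fluorescence polarization read on CCD imager.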
Potency is read from the fitted curve at half-maximal effect.

| SMILES | Potency |
| --- | --- |
| Cc1noc(C)c1C(=O)N1CCC2(CCN(Cc3nccs3)CC2)CC1 | > 20 µM |
| FC(F)(F)c1ccccc1-c1cc(NCCN2CCOCC2)ncn1 | > 20 µM |
| CCNc1ncc2nc(-c3cc(F)cc(F)c3)c(=O)n(C3CC3)c2n1 | > 20 µM |
| COc1ccc(CNc2ccnc(-c3ccccc3OC)n2)c(OC)c1 | > 20 µM |
| COc1ccc(CNc2nc(-c3ccc(C(=O)N(C)C)cc3)nc3ccccc23)c(OC)c1 | > 20 µM |
| O=C(c1ccco1)N1CCC2(CCCN(c3ncccn3)C2)CC1 | > 20 µM |
| CCNc1ncc2nc(-c3ccc(Cl)cc3)c(=O)n(C)c2n1 | > 20 µM |
| O=c1c(-c2ccccc2)nc2cnc(N3CCOCC3)nc2n1Cc1ccc(F)cc1 | > 20 µM |
| COc1ccc(Oc2ncc3nc(-c4ccccc4)c(=O)n(C[C@H]4CCCO4)c3n2)cc1 | > 20 µM |
| COCCn1c(=O)c(-c2cn(C)c3ccccc23)nc2cnc(Oc3ccccc3)nc21 | > 20 µM |
| COc1ccccc1CNc1ncnc2ccc(-c3c(C)noc3C)cc12 | > 20 µM |
| O=c1cnc2cnc(Oc3cccc(Cl)c3)nc2n1C[C@H]1CCCO1 | > 20 µM |
| COCCn1c(=O)c(-c2ccccc2)nc2cnc(Oc3cccc(Cl)c3)nc21 | > 20 µM |
| CS(=O)(=O)N1CCC2(CCCN(C(=O)Nc3cccc(C#N)c3)C2)CC1 | > 20 µM |
| N#CCCn1c(=O)c(-c2ccccc2)nc2cnc(Nc3ccccc3)nc21 | > 20 µM |
| CN(C)Cc1ccccc1-c1ccc2ncnc(NCc3cccs3)c2c1 | > 20 µM |
| CC(=O)N1CCC2(CC1)CCN(c1ccc(-c3ccccc3)cc1)CC2 | > 20 µM |
| CN(C)Cc1ccccc1-c1nccc(NC2CC2)n1 | > 20 µM |
| O=C(c1csnn1)N1CCC2(CC1)CN(C(c1ccccc1)c1ccccc1)C2 | > 20 µM |
| COc1ccc(Oc2ncc3nc(-c4ccc(F)cc4)c(=O)n(C4CC4)c3n2)cc1 | > 20 µM |
| Cc1noc(C)c1-c1ccc2ncnc(Nc3ccc(F)cc3)c2c1 | > 20 µM |
| O=C(Nc1ccccc1)N1CCCC2(CCN(C(=O)c3csnn3)CC2)C1 | > 20 µM |
| N#Cc1ccc(CN2CC3(CCN(C(=O)c4csnn4)CC3)C2)cc1 | > 20 µM |
| Cc1noc(C)c1C(=O)N1CCC2(CCCN(C(c3ccccc3)c3ccccc3)C2)CC1 | > 20 µM |

| SMILES | Potency |
| --- | --- |
| O=C(c1cccc(F)c1)N1CCC2(CC1)CCN(c1ccccn1)CC2 | > 20 µM |
| COc1ccc(-n2c(=O)c(-c3cn(C)c4ccccc34)nc3cnc(N4CCNCC4)nc32)cc1 | > 4 µM |
| COc1ccc(C(=O)N2CCC3(CCCN(Cc4ccccc4OC)C3)CC2)cc1 | > 20 µM |
| CN(C)c1ncc2nc(-c3cccs3)c(=O)n(CCc3ccccc3)c2n1 | > 20 µM |
| CN(C)c1ccc(-c2cncnc2NCCc2cnc[nH]2)cc1 | > 20 µM |
| O=c1c(CCc2ccccc2)nc2cncnc2n1Cc1ccc(F)cc1 | > 20 µM |
| CC(C)CN1CC2(CCN(C(=O)c3csnn3)CC2)C1 | > 20 µM |
| COc1ccc2[nH]cc(CCNc3ncncc3-c3ccccc3CN(C)C)c2c1 | > 20 µM |
| O=c1cnc2cnc(Oc3ccccc3)nc2n1Cc1cccs1 | > 20 µM |
| COC(=O)N1CCC[C@@]2(CCN(C(=O)Nc3cccc(F)c3)C2)C1 | > 20 µM |
| Cn1c(=O)cnc2cnc(Oc3ccccc3)nc21 | > 20 µM |
| O=C(c1csnn1)N1CCC[C@@]2(CCN(c3ccccn3)C2)C1 | > 20 µM |
| COc1ccccc1CCn1c(=O)c(-c2ccc(F)cc2)nc2cncnc21 | > 20 µM |
| Clc1ccccc1-c1cc(NCc2ccccc2)ncn1 | > 20 µM |
| COc1ccc(CNc2cc(-c3ccccc3C)ncn2)c(OC)c1 | > 20 µM |
| N#Cc1cccc(-c2ccc3ncnc(NC4CCNCC4)c3c2)c1 | > 20 µM |
| c1ccc(C(c2ccccc2)N2CCCC3(CCNCC3)C2)cc1 | > 20 µM |
| COc1ccc(C(=O)N2CCC3(CC2)CN(c2ccncc2)C3)cc1 | > 20 µM |
| CC(=O)N1CCC[C@@]2(CCN(C(c3ccccc3)c3ccccc3)C2)C1 | > 20 µM |
| O=c1cnc2cnc(N3CCOCC3)nc2n1Cc1cccs1 | > 20 µM |
| O=c1c(-c2ccc(F)cc2)nc2cnc(N3CCOCC3)nc2n1Cc1cccs1 | > 20 µM |
| O=c1c(-c2ccccc2)nc2cnc(N3CCNCC3)nc2n1Cc1cccs1 | > 20 µM |
| O=C(c1ccncc1)N1CCC2(CC1)CCN(C(c1ccccc1)c1ccccc1)CC2 | > 20 µM |
| O=c1c(-c2ccccc2)nc2cnc(Oc3cccc(Cl)c3)nc2n1C1CC1 | > 20 µM |

| SMILES | Potency |
| --- | --- |
| N#CCCn1c(=O)cnc2cnc(N3CCOCC3)nc21 | > 20 µM |
| O=c1c(CCc2ccccc2)nc2cnc(Oc3ccccc3)nc2n1C[C@H]1CCCO1 | > 20 µM |
| COc1ccc(CNc2ncncc2-c2ccccc2C)c(OC)c1 | > 20 µM |
| O=c1c(-c2cccs2)nc2cnc(N3CCOCC3)nc2n1-c1ccccc1 | > 20 µM |
| COc1ccccc1CN1CCCC2(CCN(S(C)(=O)=O)CC2)C1 | > 20 µM |
| COCCn1c(=O)c(-c2ccccc2)nc2cnc(N3CCNCC3)nc21 | > 20 µM |
| CN(C)c1ccc(-c2cc(NCc3cccnc3)ncn2)cc1 | > 20 µM |
| COc1ccccc1CNc1ccnc(-c2ccccc2OC)n1 | > 20 µM |
| CC(C)CN1CCC2(CC1)CCN(S(=O)(=O)c1ccccc1)CC2 | > 20 µM |
| CC(C)CN1CCC2(CC1)CCN(C(=O)c1cccn1C)CC2 | > 20 µM |
| O=C(Nc1ccccc1)N1CC[C@@]2(CCCN(C(=O)c3cccc(F)c3)C2)C1 | > 20 µM |
| Cc1ccccc1-c1ccc2ncnc(N3CCN(C)CC3)c2c1 | > 20 µM |
| CN(C)Cc1ccccc1-c1cc(NC2CC2)ncn1 | > 20 µM |
| COc1ccc(Oc2ncc3nc(-c4ccccc4)c(=O)n(Cc4cccs4)c3n2)cc1 | > 20 µM |
| Cn1cccc1C(=O)N1CCC2(CC1)CN(c1ccncc1)C2 | > 20 µM |
| COc1ccc(-n2c(=O)c(-c3cccs3)nc3cnc(N4CCN(C)CC4)nc32)cc1 | > 20 µM |
| COc1ccc(C(=O)N2CCC3(CCCN(C(=O)Nc4cccc(C#N)c4)C3)CC2)cc1 | > 20 µM |
| Cc1nc2cnc(N3CCOCC3)nc2n(Cc2cccs2)c1=O | > 20 µM |
| CN(C)c1ccc(-c2nc(NCCc3cnc[nH]3)c3ccccc3n2)cc1 | > 20 µM |
| COc1cccc(-c2cc(NCc3cnc(C)cn3)ncn2)c1 | > 20 µM |
| CS(=O)(=O)N1CCC[C@@]2(CCN(C(c3ccccc3)c3ccccc3)C2)C1 | > 20 µM |
| O=c1c(-c2cc(F)cc(F)c2)nc2cnc(Oc3ccccc3)nc2n1C1CC1 | > 20 µM |
| COc1cccc(Cn2c(=O)c(-c3cc(F)cc(F)c3)nc3cnc(N4CCOCC4)nc32)c1 | > 20 µM |
| Cn1cccc1C(=O)N1CCC2(CCCN(Cc3nccs3)C2)CC1 | > 20 µM |

| SMILES | Potency |
| --- | --- |
| CCNc1ncc2nc(C)c(=O)n(CCC#N)c2n1 | > 20 µM |
| COc1ccccc1CNc1ncnc2ccc(-c3ccccc3C#N)cc12 | > 20 µM |
| CC(C)NC(=O)N1CC[C@@]2(CCCN(C(=O)c3ccncc3)C2)C1 | > 20 µM |
| CC(C)CN1CC2(CCN(C(=O)c3cccc(F)c3)CC2)C1 | > 20 µM |
| Cn1c(=O)c(-c2ccc(F)cc2)nc2cnc(OCc3ccccc3)nc21 | > 20 µM |
| O=C(c1cc(C(F)(F)F)cc(C(F)(F)F)c1)N1CCC2(CC1)CCN(c1ncccn1)CC2 | > 20 µM |
| Cc1nc2cnc(N3CCOCC3)nc2n(C[C@H]2CCCO2)c1=O | > 20 µM |
| CCNc1ncc2nc(-c3ccccc3)c(=O)n(CCC#N)c2n1 | > 20 µM |
| N#Cc1ccc(CN2CC[C@@]3(CCCN(C(=O)c4ccncc4)C3)C2)cc1 | > 20 µM |
| Cn1cccc1C(=O)N1CCC2(CC1)CN(C(c1ccccc1)c1ccccc1)C2 | > 20 µM |
| COCC(=O)N1CCC2(CCN(Cc3cc(C(F)(F)F)cc(C(F)(F)F)c3)CC2)CC1 | > 20 µM |
| O=C(c1cnccn1)N1CCC2(CCN(Cc3ccncc3)CC2)CC1 | > 20 µM |
| COc1ccc2[nH]cc(CCNc3cc(-c4cccnc4)ncn3)c2c1 | > 20 µM |
| N#Cc1cccc(-c2cc(NCc3cccs3)ncn2)c1 | > 20 µM |
| CC(C)NC(=O)N1CCCC2(CCN(C(=O)c3cccn3C)CC2)C1 | > 20 µM |
| CN1CCN(c2ncc3nc(-c4cn(C)c5ccccc45)c(=O)n(CCC#N)c3n2)CC1 | > 20 µM |
| O=C(c1cnccn1)N1CCC2(CCN(Cc3cc(C(F)(F)F)cc(C(F)(F)F)c3)CC2)CC1 | > 20 µM |
| COCC(=O)N1CCC[C@@]2(CCN(C(=O)Nc3ccc(OC)cc3)C2)C1 | > 20 µM |
| COc1cccc(Cn2c(=O)c(CCc3ccccc3)nc3cnc(N4CCOCC4)nc32)c1 | > 20 µM |
| COc1cccc(Cn2c(=O)c(-c3ccc(F)c(F)c3)nc3cncnc32)c1 | > 20 µM |
| COc1cccc(-c2cncnc2NCCc2cnc[nH]2)c1 | > 20 µM |
| Fc1ccc(Nc2nc(-c3ccoc3)nc3ccccc23)cc1 | > 20 µM |
| COc1cccc(Nc2ncc3ncc(=O)n(CCc4ccccc4)c3n2)c1 | > 4 µM |
| O=c1c(-c2ccc(F)cc2)nc2cnc(Oc3cccc(Cl)c3)nc2n1C1CC1 | > 20 µM |

| SMILES | Potency |
| --- | --- |
| O=C(c1ccco1)N1CCC2(CCCN(Cc3ccncc3)C2)CC1 | > 20 µM |
| COc1cccc(-c2ccc3ncnc(NCCc4c[nH]c5ccc(OC)cc45)c3c2)c1 | > 20 µM |
| COc1ccc(-c2nc3cnc(N4CCNCC4)nc3n(C)c2=O)cc1 | > 20 µM |
| CS(=O)(=O)N1CCC2(CCCN(c3ccccn3)C2)CC1 | > 20 µM |
| Cc1noc(C)c1-c1nc(NC2CCNCC2)c2ccccc2n1 | > 20 µM |
| O=C(c1ccco1)N1CCC[C@@]2(CCN(Cc3nccs3)C2)C1 | > 20 µM |
| O=c1c(-c2ccccc2)nc2cncnc2n1Cc1ccccc1Cl | > 20 µM |
| CN(C)Cc1ccccc1-c1cc(NCc2cccs2)ncn1 | > 20 µM |
| Cc1noc(C)c1-c1nccc(NCc2cccnc2)n1 | > 20 µM |
| COc1cccc(Cn2c(=O)c(C)nc3cnc(N(C)C)nc32)c1 | > 4 µM |
| CN1CCN(c2ncc3nc(-c4cn(C)c5ccccc45)c(=O)n(C)c3n2)CC1 | > 20 µM |
| COc1ccc(Oc2ncc3nc(C)c(=O)n(CCc4ccccc4)c3n2)cc1 | > 20 µM |
| Cc1cccc(CNc2ncncc2-c2cccc(NS(C)(=O)=O)c2)c1 | > 20 µM |
| O=S(=O)(c1ccccc1)N1CCC[C@@]2(CCN(Cc3nccs3)C2)C1 | > 20 µM |
| COCCn1c(=O)c(-c2cccc(C#N)c2)nc2cnc(N3CCOCC3)nc21 | > 20 µM |
| CN(C)c1ncc2nc(-c3cc(F)cc(F)c3)c(=O)n(Cc3ccc(F)cc3)c2n1 | > 20 µM |
| Cc1cnc(CNc2ccnc(-c3cccc(C#N)c3)n2)cn1 | > 20 µM |
| COc1ccc(CNc2ncncc2-c2c(C)noc2C)c(OC)c1 | > 20 µM |
| c1ccc(CNc2cc(-c3cccnc3)ncn2)cc1 | > 20 µM |
| COc1ccc(Oc2ncc3nc(-c4cn(C)c5ccccc45)c(=O)n(C4CC4)c3n2)cc1 | > 20 µM |
| CN(C)c1ncc2ncc(=O)n(CCc3ccccc3)c2n1 | > 20 µM |
| CS(=O)(=O)Nc1cccc(-c2cncnc2NCc2ccccc2)c1 | > 20 µM |
| N#Cc1cccc(-c2nc3cnc(N4CCOCC4)nc3n(Cc3ccc(F)cc3)c2=O)c1 | > 20 µM |
| N#Cc1cccc(-c2nc(NCCN3CCOCC3)c3ccccc3n2)c1 | > 20 µM |
